# Assay outcomes as filed in PubChem.
# F508del corr: CFTR F508del correction in bronchial cells | activity (quench increase), % at 7.58 µM | actives 0.36% (n = 350,000) | AID 720511 | CFBE cells, YFP halide quenching; stimulated with forskolin plus potentiator P3; % fluorescence drop versus neutral controls;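 active = mean added fluorescence quench of at least 8% versus neutral control, with both replicates also reaching 8%; inconclusive = only one of the mean or replicate conditions met; inactive = mean below 8% and not both replicates reaching 8%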;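 also: cells transiently co-express mutant CFTR-F508del with the halide-sensitive YFP; corrector assay measuring rescue of mutant channel to the surface after 24 h compound exposure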
# EWS-Fli block: inhibitors of EWS/Fli oncoprotein transcriptional activity. AID 651661. A673 NR0B1-luciferase reporter, viability-normalised. actives 0.67% (n = 350,000). inhibition, % at 12.6 µM;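 active = mean inhibition of at least 50% after viability correction, with every replicate also passing that limit; inconclusive = mean reaches 50% but only one of two replicates passes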;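 also: firefly luciferase signal divided by Alamar Blue viability fluorescence both relative to DMSO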
# PAX8 inh HTS: inhibitors of PAX8 transcriptional activity in RMG-I cells | RMG-I TPO-luciferase reporter, SteadyGlo, 24 h | inhibition, % at 12.6 µM | actives 1.2% (n = 360,000) | AID 652154;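 active = mean replicate inhibition at least 60% with every replicate also reaching 60%; inconclusive = only one of the two criteria is met; inactive = mean below 60% and not all replicates reaching 60%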;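 also: luciferase light reporting Pax8 driven TPO promoter activity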
# LGR2 antag: blocks bursicon-induced cAMP signaling via Drosophila LGR2; HEK293 LGR2, CRE-luciferase, bursicon-stimulated, 4 h; inhibition, % at 9.99 µM; actives 0.35% (n = 380,000);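 active = drop in luminescence signal, shown as inhibition above about 50% in the replicate tests, limit read from the data, passing the limit was not always enough; inconclusive = probably only some replicates passing the limit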;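 also: agonist challenge used bursicon conditioned medium at about half maximal strength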
# Numbers stand for hits; i = inactive; ? = inconclusive; nt = not tested or not shown. The list is not random: actives were taken first. Their share in the collection is about 1.8%.
SMILES,F508del corr,EWS-Fli block,PAX8 inh HTS,LGR2 antag
COc1cc(OC)c(NC(=O)c2ccccc2F)cc1Cl,i,i,i,i
Cc1ccc(/C=N/Nc2cccc(C(=O)O)c2)s1,nt,nt,i,58
C/C(=N\NC(=S)Nc1ccc(C)cc1)c1cccc(N)c1,i,i,i,i
C[C@H](CO)N1C[C@H](C)[C@@H](CN(C)Cc2ccc(C(F)(F)F)cc2)Oc2ccc(NS(=O)(=O)c3ccccc3)cc2CC1=O,i,nt,76,i
O=C(NNc1nc2ccccc2s1)Nc1ccc(Cl)c(Cl)c1,i,i,64.4,i
Cc1noc(C)c1NC(=O)N(C)C[C@@H]1Oc2c(NC(=O)c3cnccn3)cccc2C(=O)N([C@@H](C)CO)C[C@@H]1C,i,i,nt,i
Cc1ccc(NC(=O)C2=C(c3ccccc3)S(=O)(=O)CCS2(=O)=O)cc1,i,65,116,i
C[C@@H]1CN([C@H](C)CO)C(=O)c2cc(NC(=O)Cc3cn(C)c4ccccc34)ccc2O[C@H]1CN(C)S(=O)(=O)c1ccccc1,i,i,i,nt
C[C@H]1CCCCO[C@H](CN(C)C(=O)Cc2ccccc2)[C@@H](C)CN([C@@H](C)CO)C(=O)c2cc(N(C)C)ccc2O1,10.8,i,i,i
CCCN(CC(=O)Nc1ccccc1C)C(=O)CCl,i,i,61,i
O=C(Nc1nccs1)c1ccccc1[N+](=O)[O-],nt,i,62.9,nt
Cn1c(=O)c2c(nc(NCCCN3CCOCC3)n2Cc2ccc(Cl)c(Cl)c2)n(C)c1=O,nt,nt,i,nt
Clc1ccc(Cn2ncc3c(N4CCN(c5ccccc5)CC4)ncnc32)cc1,i,i,102,i
CC(C)NC(=O)N1[C@H](CO)[C@@H]2c3ccccc3N(C(=O)Nc3ccccc3)C[C@@H]21,i,i,i,i
CCOC(=O)N1C(=O)[C@@](c2ccc(Cl)cc2)(C(C)C)N1C(=O)OCC,i,i,68.9,?
C[C@@H]1CN([C@H](C)CO)C(=O)Cc2cc(NS(=O)(=O)c3ccccc3)ccc2O[C@H]1CN(C)Cc1ccccc1,i,i,i,i
CN(Cc1ccco1)c1ncnc2ccc(-c3ccc4c(ccn4C)c3)cc12,14,67,i,i
C[C@@H]1CCCCO[C@@H](CN(C)Cc2ccc(Cl)c(Cl)c2)[C@H](C)CN([C@@H](C)CO)C(=O)c2cc(NC(=O)CCC(F)(F)F)ccc2O1,i,i,88,i
CC(=O)NCCNC(=O)c1ccc(CSc2nc3ccccc3s2)cc1,i,nt,i,67
C[C@H]1CNC(=O)c2c(C(=O)Nc3ccc(CNC(=O)OC(C)(C)C)cc3)ncn21,12,i,i,i
O=C(O)/C=C/c1ccc([N+](=O)[O-])o1,i,i,i,i
C[C@@H]1CN([C@H](C)CO)C(=O)Cc2cc(NS(=O)(=O)c3ccc(F)cc3)ccc2O[C@H]1CN(C)Cc1ccc(Cl)c(Cl)c1,i,i,i,i
Cc1ccsc1/C=N/NC(=O)c1cc(-c2ccncc2)nc2ccccc12,nt,i,69,i
O=C(Cc1ccccn1)N[C@H]1CC[C@@H](CCn2cc(-c3ccccc3)nn2)O[C@H]1CO,i,i,i,i
COc1ccccc1NC(=S)NN=C(C)c1ccccn1,8.5,i,i,i
SMILES,F508del corr,EWS-Fli block,PAX8 inh HTS,LGR2 antag
O=C(NCC[C@H]1CC[C@@H](NS(=O)(=O)c2ccc(F)cc2)[C@@H](CO)O1)c1ccccc1F,i,i,nt,i
CN(C)CC(=O)Nc1ccc2c(c1)[C@@H]1C[C@H](CC(=O)NCc3ccncc3)O[C@H](CO)[C@@H]1O2,i,i,i,i
Cc1noc(C)c1COc1ccc(C(=O)O)cc1,i,i,i,i
C[C@@H]1CN([C@@H](C)CO)C(=O)c2cc(NC(=O)Nc3ccccc3)ccc2O[C@@H]1CN(C)C,i,nt,i,i
Cc1ccc2nc3cc([N+](=O)[O-])cc([N+](=O)[O-])c3cc2c1,i,61.0,i,?
CN(C)CC#Cc1ccc([C@H]2[C@@H](CO)N(C(=O)C3CCCC3)[C@H]2C#N)cc1,i,i,i,i
O=C(O/N=C(\c1ccccc1)c1ccncc1)c1ccccc1Cl,i,i,i,i
O=C(Nc1ccc(F)cc1)c1ccccc1NS(=O)(=O)N1CCCC1,i,i,i,i
COc1cccc(-c2sc3ccc(OC)cc3c2-c2ccc(O)cc2)c1,i,i,i,i
COc1ccc(NC(=O)N2CCCCN3[C@H](C2)[C@@H](c2ccc(C#Cc4ccccc4)cc2)[C@@H]3CO)cc1,i,i,92.4,nt
COc1ccc(-n2c(-c3ccc(Br)cc3)c[n+]3c2SC(C)C3)cc1 (configuration not stated),i,i,74,i
CCOCCc1nnc(NC(=O)CCS(=O)(=O)c2ccccc2)s1,i,i,65,i
C[C@H]1CN([C@@H](C)CO)C(=O)c2c(c3ccccc3n2C)-c2ccccc2CO[C@@H]1CN(C)S(=O)(=O)c1ccc(Cl)cc1,i,i,nt,i
CC(C)[C@H](NC(=O)c1ccccc1F)C(=O)Nc1ccc(F)c(F)c1,i,i,i,i
CC(=O)N1CCCCN2[C@H](C1)[C@@H](c1ccc(-c3cccc(C)c3)cc1)[C@@H]2CO,i,i,i,i
Cc1ccc(S(=O)(=O)Nc2ccc3c(c2)C(=O)N([C@H](C)CO)C[C@H](C)[C@H](CN(C)S(=O)(=O)c2cccs2)OCCCC[C@@H](C)O3)cc1,i,i,i,i
CC1=C(C(=O)N2CCC=CC2=O)Cc2ccccc21,i,i,95,nt
Cc1noc(C)c1S(=O)(=O)Nc1ccc2c(c1)C(=O)N([C@H](C)CO)C[C@H](C)[C@@H](CN(C)S(=O)(=O)c1ccc(Cl)cc1)OCCCC[C@@H](C)O2,i,i,i,i
COC(=O)c1ccsc1NC(=O)CS(=O)(=O)c1ccccc1,i,i,i,i
C[C@@H]1CN([C@@H](C)CO)S(=O)(=O)c2ccc(C#Cc3ccncc3)cc2O[C@@H]1CN(C)C(=O)C1CCC1,i,i,nt,i
S=C(NCc1ccco1)NCC1CCCO1 (configuration not stated),11,i,i,i
CO[C@H]1CC[C@@H]2CCOc3c(C#N)cccc3C(=O)N(C)C[C@@H](C)C(=O)N(C)C[C@H]1O2,i,i,i,i
COC(=O)c1ccccc1NC(=S)N(Cc1ccc2c(c1)OCO2)Cc1cc2ccc(OC)cc2[nH]c1=O,nt,88,i,i
C[C@@H]1CCCCO[C@H](CN(C)Cc2ccc(C(F)(F)F)cc2)[C@@H](C)CN([C@@H](C)CO)C(=O)c2cc(NS(=O)(=O)c3ccc(Cl)cc3)ccc2O1,i,i,113,i
Cc1cccc(NC(=O)COc2ccc3c(c2)CCC3)n1,i,i,i,i
SMILES,F508del corr,EWS-Fli block,PAX8 inh HTS,LGR2 antag
O=C(CNC1CCCCC1)NN=C(c1ccccc1)c1ccccc1,12,i,i,i
Cc1ccc(C(=O)O/N=C(\N)c2ccccn2)cc1C,i,74,83,98
C[C@H]1CN([C@@H](C)CO)C(=O)c2cccc(NC(=O)c3cnccn3)c2O[C@@H]1CN(C)S(=O)(=O)c1cn(C)cn1,i,i,nt,i
O=C(Nc1ccc(F)cc1)N1C[C@H]2[C@@H](c3ccccc31)[C@H](CO)N2C(=O)c1ccncc1,i,i,i,i
Cc1cc(C)cc(OCC(O)CN2CCC(CN3C(=O)c4cccc5cccc(c45)C3=O)CC2)c1 (configuration not stated),i,i,67,i
Cc1nn(CC(=O)NC2CCC(C)CC2)c(C)c1[N+](=O)[O-] (configuration not stated),i,i,i,i
Cn1c2c(c(=O)c3ccccc31)CCCC2,i,i,i,i
COc1cc(O)c2c(c1)oc(=O)c1c3cc(O)c(O)cc3oc21,i,56,i,nt
NC(=S)c1cnn2c(-c3cccc(C(F)(F)F)c3)ccnc12,i,i,i,i
O=C1/C(=C\c2cccnc2)SC(=S)N1C1CCS(=O)(=O)C1 (configuration not stated),i,i,nt,55
Cc1ccccc1NC(=O)CN1CCN(c2ccc(F)cc2)CC1,i,i,i,i
Clc1ccc2c(c1)-c1ccccc1C1=NCCN12,8.3,i,i,i
CCCC(=O)NC(c1ccc(N(C)C)cc1)c1c(O)ccc2ccccc12 (configuration not stated),nt,nt,i,i
